Experiment [1] can be described thus: qHTS assay to identify small molecule antagonists of the estrogen receptor alpha (ER-alpha) signaling pathway using the BG1 cell line in the presence of 0.1 nM 17-beta-estradiol - cell viability counter screen (AID 1259241). Also: nearly all actives have a fitted effect of over 40% in size. The method, boiled down: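 Viability in VM7Luc4E2 cells after 22 hr compound exposure under 0.1 nM 17beta-estradiol stimulation, by CellTiter-Fluor.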

Experiment [2] is described as follows: qHTS assay to identify small molecule antagonists of the androgen receptor (AR) signaling pathway using the MDA cell line in the presence of 0.5 nM R1881 - cell viability counter screen (AID 1259242). Also: nearly all actives have a fitted effect of over 45% in size. In short, it runs like this: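 qHTS format. MDA-kb2 (MMTV-luc, AR/GR responsive) + cpd + 0.5 nM R1881 final, 16 hr 37C/0% CO2 → CellTiter-Fluor 30 min → fluorescence intensity.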
Background: In qHTS, concentration-response curves come from the screen itself.

Experiment [3] deals with Estrogen receptor (Homo sapiens) (UniProt P03372). In words: qHTS assay to identify small molecule antagonists of the estrogen receptor alpha (ER-alpha) signaling pathway using the BG1 cell line in the presence of 0.1 nM 17-beta-estradiol (AID 1259244). Also: nearly all actives have a fitted effect of over 50% in size. In short, it runs like this: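 Reporter is a stably transfected luciferase under four estrogen responsive elements in VM7Luc4E2 cells expressing native full-length ER-alpha; inhibition of 0.1 nM (final) 17beta-estradiol-driven signal over 22 h is read by luminescence.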

Experiment [4] can be described thus: qHTS assay to identify small molecule HDAC inhibitors (AID 1259364).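 Also: wild-type HCT-116 cells with endogenous class I/II HDAC activity; top concentration of the series differs between compounds; nearly all actives have a fitted effect of over 45% in size.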 In short, it runs like this: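 Quantitative high-throughput format: overnight-seeded HCT-116 cells got compounds for 2 hr at 37C; HDAC-Glo I/II reagent added, 30 min RT, luminescence measured.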
Experiment [5] in a line: qHTS assay to identify small molecule HDAC inhibitors - cell viability counter screen (AID 1259365). Also: series mostly up to about 92 µM; nearly all actives have a fitted effect of over 50% in size. In short, it runs like this:
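Cytotoxicity was gauged in wild-type HCT-116 cells after a brief 2hr treatment with DMSO-dissolved compounds at 37C and 5% CO2, using CellTiter-Glo luminescence developed for 30min at room temperature.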

A short description of experiment [6]: qHTS assay to identify small molecule antagonists of the sonic hedgehog signaling (Shh) pathway - cell viability counter screen (AID 1259367). Also: nearly all actives have a fitted effect of over 55% in size. Also: potency is read from the fitted curve at half-maximal effect. The method, boiled down: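 Cytotoxicity was assessed in parallel with Shh reporter activity by measuring live-cell protease fluorescence (CellTiter-Fluor) in NIH/3T3 cells stably carrying Gli1-Luc, treated with compound under conditioned medium stimulation for 23 hr plus 1 hr reagent incubation.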

Experiment [7] is described as follows: qHTS assay to identify small molecule agonists of the sonic hedgehog signaling (Shh) pathway (AID 1259368; calls by dose curve;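 also: NIH/3T3-derived 3T3Gli1-Luc cells carrying a stable Gli1-driven firefly luciferase reporter; series mostly up to about 92 µM; nearly all actives have a fitted effect of over 15% in size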). In short, it runs like this: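 Quantitative high-throughput format using a Gli1-driven firefly luciferase reporter line derived from NIH/3T3 cells. After a 24 hr compound treatment at 37 C and 5% CO2, luminescence reported Gli1 response element activity.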

A short description of experiment [8]: qHTS assay to identify small molecule antagonists of the sonic hedgehog signaling (Shh) pathway (AID 1259369; calls by dose curve; also: nearly all actives have a fitted effect of over 45% in size; also: potency is read from the fitted curve at half-maximal effect). In short, it runs like this: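 Stable Gli1-Luc reporter NIH/3T3 clone; quantitative HTS in stimulated mode with conditioned medium. Luminescence measured after 24hr compound treatment at 37 C.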
Experiment [9] is described as follows: qHTS assay to identify small molecule agonists of the androgen receptor (AR) signaling pathway in the presence of an antagonist - cell viability counter screen (AID 1259379).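 Also: MDA-kb2 human breast cancer cells carrying an MMTV luciferase reporter; series mostly up to about 92 µM; nearly all actives have a fitted effect of over 25% in size.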 The method, boiled down: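 Nilutamide-containing (3.0uM final) MDA-kb2 cultures, 3,000 cells/well, were treated with compounds across 15 concentrations. After 16 hr at 37C with no CO2, cell viability was determined by CellTiter-Fluor fluorescence in the luciferase assay wells.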

Experiment [10] in a line: qHTS assay to identify small molecule agonists of the estrogen receptor beta (ER-beta) signaling pathway - cell viability counter screen (AID 1259380). Also: nearly all actives have a fitted effect of over 30% in size. The method, boiled down: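 Steps: plate ER-beta-UAS-bla HEK293T cells, rest 6 hr; add compounds in DMSO; incubate 16 hr at 37C, 5% CO2; add FRET substrate 2 hr; add CellTiter-Glo, wait 30 min at room temperature; read luminescence.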

The nature of experiment [11]: qHTS assay to identify small molecule antagonists of the estrogen receptor beta (ER-beta) signaling pathway - cell viability counter screen (AID 1259382). Also: series mostly up to about 92 µM; nearly all actives have a fitted effect of over 55% in size. The method, boiled down: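 Viability is scored by CellTiter-Glo luminescence (30 min, room temperature) in ER-beta-UAS-bla HEK293T wells already read for reporter fluorescence. Compound exposure lasts 16 hr at 37C alongside 1nM 17-beta-estradiol in charcoal-stripped serum medium.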

Experiment [12] addresses Estrogen receptor (Homo sapiens) (UniProt P03372). Description: qHTS assay to identify small molecule agonists of the estrogen receptor alpha (ER-alpha) signaling pathway in the presence of an antagonist (AID 1259383; calls by dose curve; also: top concentration of the series differs between compounds; nearly all actives have a fitted effect of over 15% in size). In short, it runs like this:
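Readout was ERE-driven luciferase luminescence in VM7Luc4E2 cells, which express full-length ER-alpha endogenously. Compounds were tested at 15 concentrations for 22hr alongside 10.0nM ICI-182,780 (final concentration).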

Experiment [13] in a line: qHTS assay to identify small molecule agonists or antagonists of the thyroid stimulating hormone receptor (TSHR) signaling pathway - wild type cell line counter screen (AID 1259384; calls by dose curve). The method, boiled down:
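Wild-type HEK293 cells were plated 18 h at 37 C/5% CO2, pin-dosed with compound plus Ro20-1724 medium, held 30 min at room temperature, then given cAMP-d2 and anti-cAMP-cryptate; fluorescence was read after 1 h. Fifteen concentrations, triplicate.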

Experiment [14] in a line: qHTS assay to identify small molecule agonists of the sonic hedgehog signaling (Shh) pathway - cell viability counter screen (AID 1259366). Also: nearly all actives have a fitted effect of over 50% in size. The method, boiled down:
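Stable Gli1-Luc NIH/3T3 clone, 2,000 cells/well. Compound exposure 24hr at 37C. Read-out: CellTiter-Fluor fluorescence.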

The target of experiment [15] is Estrogen receptor beta (Homo sapiens) (UniProt Q92731). In words: qHTS assay to identify small molecule agonists of the estrogen receptor beta (ER-beta) signaling pathway (AID 1259377; active = well fitted activation curve with a large enough effect in the signal ratio in the repeat runs, not every such curve was filed as active; the % refers to the signal ratio). The method, boiled down: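 Measured by fluorescence intensity from a B/G FRET beta-lactamase substrate (2 h, room temperature) in ER-beta-UAS-bla HEK293T cells treated with DMSO-dissolved compounds for 16 hr at 37C and 5% CO2.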

The target is the same in experiment [16]. Description: qHTS assay to identify small molecule antagonists of the estrogen receptor beta (ER-beta) signaling pathway (AID 1259378; active = well fitted inhibition curve with a large enough effect in the signal ratio in the repeat runs, not every such curve was filed as active; the % refers to the signal ratio). The method, boiled down: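 ER-beta-UAS-bla HEK293T (GripTite) cells in 2% charcoal-stripped FBS medium were preincubated 6 hr at 37C, dosed with compound, then stimulated with 1 nM E2 (final) for 16 hr; beta-lactamase reporter read by B/G FRET fluorescence after 2 hr substrate loading.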

The target in experiment [17] is Thyrotropin receptor (Homo sapiens) (UniProt P16473). In words: qHTS assay to identify small molecule antagonists of the thyroid stimulating hormone receptor (TSHR) signaling pathway (AID 1259385; calls by dose curve; also: nearly all actives have a fitted effect of over 20% in size). The method, boiled down:
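TSHR-HEK293 cells were plated and held 18 h at 37C/5% CO2, then given compound plus Ro20-1724 and stimulated with TSH at 1.5 ng/mL final. After 30 min at room temperature, cAMP was detected with cAMP-d2/anti-cAMP-cryptate (1 h) by fluorescence.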

A short description of experiment [18]: qHTS assay to identify small molecule phospholipidosis (PLD) inducers (AID 1259344; active = well fitted curve in the direction sought with a large enough effect; an effect the other way counts as inactive or inconclusive). In short, it runs like this:
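Cells (HepG2, 900 per well) attach for 4 h, receive LipidTOX Red and compound together, incubate 24 h at 37 C, are fixed 30 min with paraformaldehyde/Hoechst, then imaged at one site per well.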

SMILES strings stand for the structures. Results filed as inconclusive are left out. Activity calls are given as the source filed them. Unless noted, calls follow the shape of the dose curve; as a rule, active = well fitted curve in the direction sought with a large enough effect in the repeat runs; inconclusive = weak or mixed curves; inactive = no such curve, though single readings can be large; an effect the other way counts as inactive or inconclusive.

Sequence of Estrogen receptor (Homo sapiens) (P03372 whole entry, looked up): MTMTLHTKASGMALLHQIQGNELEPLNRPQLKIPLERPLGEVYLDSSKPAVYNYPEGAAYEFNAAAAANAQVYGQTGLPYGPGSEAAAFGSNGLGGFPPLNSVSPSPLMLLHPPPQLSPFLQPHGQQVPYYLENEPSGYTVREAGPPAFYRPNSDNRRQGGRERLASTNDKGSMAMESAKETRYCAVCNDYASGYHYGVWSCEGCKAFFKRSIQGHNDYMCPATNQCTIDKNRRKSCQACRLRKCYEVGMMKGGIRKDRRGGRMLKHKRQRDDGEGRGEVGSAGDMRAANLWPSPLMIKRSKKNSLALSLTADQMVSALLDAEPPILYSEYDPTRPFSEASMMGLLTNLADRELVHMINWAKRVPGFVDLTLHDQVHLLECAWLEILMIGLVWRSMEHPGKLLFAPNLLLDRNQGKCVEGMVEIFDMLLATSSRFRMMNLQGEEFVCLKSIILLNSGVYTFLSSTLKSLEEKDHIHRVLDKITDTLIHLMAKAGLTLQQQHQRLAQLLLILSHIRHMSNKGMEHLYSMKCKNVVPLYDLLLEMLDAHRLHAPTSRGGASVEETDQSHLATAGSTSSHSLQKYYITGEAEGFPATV
Sequence of Estrogen receptor beta (Homo sapiens) (Q92731 whole entry, looked up): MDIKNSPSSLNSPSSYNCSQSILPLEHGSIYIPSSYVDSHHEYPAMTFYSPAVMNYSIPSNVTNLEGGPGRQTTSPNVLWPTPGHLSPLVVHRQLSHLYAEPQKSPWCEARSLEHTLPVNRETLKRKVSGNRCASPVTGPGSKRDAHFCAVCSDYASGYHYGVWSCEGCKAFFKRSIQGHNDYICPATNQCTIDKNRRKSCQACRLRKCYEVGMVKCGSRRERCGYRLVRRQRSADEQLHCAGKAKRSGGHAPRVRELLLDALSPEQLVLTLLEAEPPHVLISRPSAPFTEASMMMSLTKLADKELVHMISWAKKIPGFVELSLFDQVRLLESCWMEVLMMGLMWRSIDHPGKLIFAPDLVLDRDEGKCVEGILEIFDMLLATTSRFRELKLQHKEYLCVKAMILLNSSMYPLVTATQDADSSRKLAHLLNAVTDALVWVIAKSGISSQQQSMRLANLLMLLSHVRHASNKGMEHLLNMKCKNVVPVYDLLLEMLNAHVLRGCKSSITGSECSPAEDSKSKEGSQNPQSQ
Sequence of Thyrotropin receptor (Homo sapiens) (P16473 whole entry, looked up): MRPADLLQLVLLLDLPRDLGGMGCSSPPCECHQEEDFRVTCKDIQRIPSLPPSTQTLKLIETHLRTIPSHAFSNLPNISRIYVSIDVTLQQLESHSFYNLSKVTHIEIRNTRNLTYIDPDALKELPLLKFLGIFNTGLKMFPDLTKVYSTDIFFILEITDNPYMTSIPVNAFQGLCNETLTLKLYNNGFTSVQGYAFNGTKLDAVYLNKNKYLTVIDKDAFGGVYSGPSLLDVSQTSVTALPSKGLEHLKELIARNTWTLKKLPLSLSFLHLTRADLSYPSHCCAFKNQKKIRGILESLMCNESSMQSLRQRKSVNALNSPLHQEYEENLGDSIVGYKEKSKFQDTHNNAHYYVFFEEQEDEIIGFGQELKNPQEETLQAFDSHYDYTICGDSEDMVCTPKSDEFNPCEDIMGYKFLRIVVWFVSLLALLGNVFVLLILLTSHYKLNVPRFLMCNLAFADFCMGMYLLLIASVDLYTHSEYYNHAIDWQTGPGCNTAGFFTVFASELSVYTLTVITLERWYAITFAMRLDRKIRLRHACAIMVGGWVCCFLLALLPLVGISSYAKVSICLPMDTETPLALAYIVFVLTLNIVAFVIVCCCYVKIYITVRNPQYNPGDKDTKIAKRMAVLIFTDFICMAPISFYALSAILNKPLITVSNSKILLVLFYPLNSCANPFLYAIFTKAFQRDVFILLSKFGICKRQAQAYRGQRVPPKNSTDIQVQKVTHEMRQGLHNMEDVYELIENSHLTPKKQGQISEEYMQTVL

Turning to `Clc1ccccc1`, the Potency result in experiment [1], in [2], in [3], in experiment [4], in experiment [5] and in experiment [7] was “inactive” throughout. The Potency result in experiment [9], in [10], in [11] and in experiment [12] was “inactive” in each case. For the same compound, the Potency in experiment [6] was 26.9 µM (active); in experiment [8], 0.479 µM (active). In experiment [13], the outcome was inactive.
As for `Cc1nnc(-c2ccccc2)c(=O)n1N`, the Potency entry in [1], in experiment [2], in [3], in experiment [4], in experiment [5] and in experiment [14] was “inactive” throughout. For the same compound, the Potency entry in experiment [7], in experiment [8], in [15], in experiment [16], in experiment [9] and in experiment [10] was “inactive” in each case. Besides, the Potency result in experiment [11], in [12] and in experiment [17] was “inactive” each time. Further, the result in experiment [13] was inactive.
Take `C[C@H]1O[C@H](OC2[C@@H](O)[C@@H](O)C(O)[C@H](O)[C@H]2O)[C@@H](N)C[C@@H]1N=C(N)C(=O)O` (some centres undefined): the Potency result in [1], in experiment [2], in experiment [3], in [4], in experiment [5] and in experiment [14] was “inactive” in each case. Also, the Potency entry in experiment [6], in experiment [7], in experiment [8], in [15], in experiment [16] and in experiment [9] was “inactive” throughout. The Potency entry in experiment [10], in experiment [11], in [12] and in [17] was “inactive” throughout. For the same compound, the compound was called inactive in [13].
With `C1CCNCC1`, the Potency entry in [1], in experiment [2], in experiment [3], in experiment [4], in experiment [5] and in [14] was “inactive” in each case. In addition, the Potency entry in experiment [6], in [7], in [8], in [15], in [16] and in experiment [9] was “inactive” throughout. The Potency entry in [10], in [11], in experiment [12] and in experiment [17] was “inactive” throughout. Besides, the call in experiment [13] was inactive.
For `FC(Cl)(Cl)C(F)(Cl)Cl`, the Potency entry in experiment [1], in experiment [2], in [3], in [4], in [5] and in experiment [14] was “inactive” throughout. Moreover, the Potency result in experiment [6], in experiment [7], in experiment [8], in [9], in experiment [10] and in [11] was “inactive” in each case. The Potency result in experiment [12] and in experiment [17] was “inactive” throughout. In [13], the result was inactive.
In the case of `CCOP(=O)(O)C(N)=O`, the Potency entry in experiment [1], in experiment [2], in experiment [3], in [4], in experiment [5] and in experiment [14] was “inactive” each time. The Potency result in [6], in experiment [7], in experiment [8], in [15], in experiment [16] and in [9] was “inactive” throughout. For the same compound, the Potency entry in experiment [10], in experiment [11], in experiment [12] and in experiment [17] was “inactive” in each case. In addition, the result in experiment [13] was inactive.
Regarding `C[N+]1(CCC(C(N)=O)(c2ccccc2)c2ccccc2)CCCCC1`, the Potency result in experiment [1], in [2], in experiment [3], in [4], in [5] and in [14] was “inactive” in each case. In addition, the Potency entry in experiment [7], in experiment [8], in experiment [9], in experiment [10], in [11] and in experiment [12] was “inactive” each time. Further, the Potency entry in experiment [17] is “inactive”. The outcome in [18] and in [13] was inactive.
As for `O=S(=O)(Cl)Cl`, the Potency result in experiment [1], in experiment [2], in experiment [3], in [5], in experiment [14] and in [6] was “inactive” each time. The Potency entry in experiment [7], in experiment [8], in experiment [15], in experiment [16], in experiment [9] and in [10] was “inactive” in each case. In addition, the Potency result in experiment [11], in [12] and in experiment [17] was “inactive” each time. Also, in experiment [13], the compound was called inactive.
As to `O=C(O)c1cc(I)cc(I)c1I`, the Potency result in experiment [1], in [2], in [3], in experiment [4], in [5] and in [14] was “inactive” each time. The Potency result in experiment [7], in [8], in [10], in [11], in experiment [12] and in [17] was “inactive” in each case. Further, the compound was called inactive in experiment [13].

The values above are taken from PubChem BioAssay (Tox21).
